Hit rate of the full screen: of about 52,000 compounds, about 4,300 (8.3%) were called active. This excerpt belongs to a sample that is enriched for actives. Values without a mark were called inactive. Rule as the data show it: active = survival mostly below about 52% (no sharp cut-off); inactive = mostly above about 56%.

For this experiment, the system named is DeltatarO mutant. Briefly: growth inhibition of S. aureus wild type versus tarO mutant, primary screen, teichoic acid synthesis inhibitors, RN4220, OD600 (AID 463173). Conditions: OD600, 18 h, hits give low values, screened at 18.75 µg/mL (by protocol).
Take `CCS(=O)(=O)N1CCc2cc(C(=O)Nc3cccc(C)c3C)ccc21`: the survival is 80%.

As for `Cc1oc(-c2cccc(Br)c2)nc1CN1CCC(C(=O)NCCc2ccc(Cl)cc2)CC1`, the survival was 76%.

`Cc1oc(-c2ccc(Cl)cc2)nc1CN1CCC(C(=O)NCCCN2CCN(c3cccc(Cl)c3)CC2)CC1`: the survival was 42% (active).

With `Cc1noc(-c2ccccc2OCC(=O)Nc2cccc([N+](=O)[O-])c2)n1`, the survival is 60%.

With `c1ccc(Cn2ncc3c(N4CCCCC4)ncnc32)cc1`, the survival is 77%.

Turning to `CCNc1nc(NC(C)(C)C)nc(Oc2ccc(=O)n(C)n2)n1`, the survival was 68%.

For the molecule `CCc1cccc(CC)c1-n1nnc2c(sc3nc(C)cc(C)c32)c1=O`, the survival was 83%.

For `CC(=NCCCn1ccnc1)c1c(C(F)(F)F)[nH]n(-c2nc3ccccc3s2)c1=O`, the survival is 120%.

`CCOc1ccc(-n2c(SCC(=O)Nc3ccc(CC)cc3)nc3c(oc4ccccc43)c2=O)cc1`: the survival was 71%.

Turning to `CC1=CCC2(CO)COC(c3ccccc3O)C1C2` (configuration not stated), the survival was 90%.

On to `CC(C)c1ccc(Nc2c(-c3ccccc3O)nc3cnccn23)cc1`, for which the survival was 55%.

Turning to `CCCCCCNC(=O)CCc1c(C)nc2nc(-c3cc(OC)cc(OC)c3)nn2c1C`, the survival is 57%.

As for `CC1CCN(C(=O)Cn2cc(SCC(=O)NCc3ccccc3Cl)c3ccccc32)CC1`, the survival was 64%.

For the molecule `O=c1c2oc3ccccc3c2n(Cc2cccc(F)c2)c(=O)n1Cc1ccco1`, the survival was 75%.

As to `CCOc1cc(C2c3c(-c4cc(C)ccc4O)n[nH]c3C(=O)N2CCCOC(C)C)ccc1O` (configuration not stated), the survival was 90%.

For `CCc1ccc(OCC(=O)Nc2cc(-c3nc4cc(C)ccc4o3)ccc2C)cc1`, the survival was 65%.

With `CCOC(=O)c1cnc2c(C)cc(C)cc2c1NCCN1CCOCC1`, the survival is 32% (active).

In the case of `COc1ccc(-n2ccn(CC(=O)Nc3ccc(C)cc3C)c(=O)c2=O)cc1`, the survival was 79%.

With `COc1ccc(NC(=O)C2=C(C)Nc3nc(SCc4ccccc4C)nn3C2c2ccc(Br)cc2)cc1` (configuration not stated), the survival was 80%.

Turning to `Cc1cccc(NC(=O)CSc2nc(-c3ccco3)cc(C(F)(F)F)n2)c1C`, the survival was 69%.

With `COc1ccccc1N1CCN(c2nc3ccc(C)cc3nc2-n2nc(C)cc2C)CC1`, the survival was -5% (active).

With `CC1CCc2nc(NC(=O)Cc3ccc(Cl)cc3)sc2C1` (configuration not stated), the survival is 46% (active).

`O=C(CN1C(=O)COc2ccc(S(=O)(=O)N3CCCC3)cc21)N1CCN(c2cccc(C(F)(F)F)c2)CC1`: the survival is 79%.

With `COc1ccc(S(=O)(=O)Nc2cc(-c3cn4ccc(C)cc4n3)ccc2C)cc1OC`, the survival was 62%.

Take `COc1ccc2c(c1)Cc1sc(NC(=O)c3cccc(C)c3)nc1-2`: the survival is 18% (active).

With `Cc1nc2nc(NCc3ccc(Cl)cc3)[nH]n2c(=O)c1Cc1ccccc1`, the survival was 40% (active).

Regarding `CCCCCn1c(-c2ccc(OC)c(OC)c2)nc2ccccc21`, the survival was 1% (active).

Regarding `CCc1ccccc1NC(=O)CCC(=O)N1CC(C)Oc2ccc(C)cc21` (configuration not stated), the survival is 62%.

Consider `O=c1c2ccccc2n(Cc2ccccc2Cl)c(=O)n1CCc1ccccc1`, for which the survival was 60%.

Turning to `CN1CC(=O)N(CC(=O)Nc2ccc(Cl)c(C(F)(F)F)c2)c2ccccc2C1=O`, the survival was 85%.

With `CCN1CCN(C(c2cccc(OC)c2)c2c(O)cc(C)n(Cc3ccco3)c2=O)CC1` (configuration not stated), the survival is 120%.

Consider `CCOC(=O)c1noc2ncnc(N3CCC(C)CC3)c12`, for which the survival is 75%.

As to `Cc1ccccc1CNC(=O)Nc1ccc2c(c1)N(C)C(=O)c1ccccc1S2`, the survival is 63% (active).

For the molecule `CCN=C1Sc2nc3ccc(OCC)cc3cc2CN1CCOC`, the survival is 104%.

With `COc1ccc(CC(=O)Nc2ccc3nc(Nc4cccc(Cl)c4)cc(C)c3c2)cc1OC`, the survival is 46% (active).

Regarding `O=C(NCCc1ccccc1)c1cnc2sc(N3CCOCC3)nn2c1=O`, the survival was 100%.

As for `Cc1cccc(Cn2cc(S(=O)(=O)c3ccccc3)c(=O)c3cc(F)c(N4CCOCC4)cc32)c1`, the survival is 72%.

With `Cn1cnc(S(=O)(=O)N2CCC(C(=O)N3CCN(c4cccc(C(F)(F)F)c4)CC3)CC2)c1`, the survival is 106%.

`CCN1CCN(c2ccc(NS(=O)(=O)c3c(C)nc4sccn4c3=O)cc2Cl)CC1`: the survival was 108%.

Turning to `COc1ccccc1-c1c(C(F)(F)F)oc2c(CN3CCCCC3C)c(O)ccc2c1=O` (configuration not stated), the survival was 62%.

Regarding `COc1ccccc1OCC(=O)N(Cc1ccco1)Cc1ccccc1F`, the survival was 64%.

On to `CCSc1nc(-c2ccccc2F)nc2c1Cc1c(CO)cnc(C)c1O2`, for which the survival was 52% (active).

In the case of `CCCCc1ccc(NC(=O)c2ccc3c(c2)CCN3S(=O)(=O)c2ccccc2)cc1`, the survival was 53%.

Turning to `CC1=C(c2ccc(C)cc2)S(=O)(=O)N(Cc2ccc(C(=O)NCc3ccccc3F)cc2)C1=O`, the survival was 80%.

Turning to `CC(=O)N1CCc2c(sc3c2c(=O)n(-c2ccccc2)c(=O)n3CC(=O)Nc2ccccc2C)C1`, the survival was 71%.

Consider `CC1CCN(C(=O)CSc2c3c(nc4cc(Cl)ccc24)CCCC3)CC1`, for which the survival is 5% (active).

`Cc1nn(-c2ccccc2)c(OC(=O)c2ccccc2)c1S(=O)(=O)c1ccccc1`: the survival is 81%.

For the molecule `COc1cc(Cl)c(NC(=O)c2cc(S(=O)(=O)N3CCCCC3)c[nH]2)c(OC)c1`, the survival was 119%.

`O=C1c2ccccc2C(=O)N1COc1cccc2cccnc12`: the survival was 97%.

Turning to `Cc1ccc(N2CCN(C(=O)c3nn(C)c4c3CS(=O)(=O)c3ccccc3-4)CC2C)cc1` (configuration not stated), the survival was 56%.

In the case of `CCc1ccc(NCc2cc3ccc(OC)cc3n(CC(=O)Nc3ccccc3C)c2=O)cc1`, the survival is 83%.

Turning to `Cc1cccc(NC(=O)CN2C(=O)c3ccccc3Sc3ncccc32)c1C`, the survival is 90%.

`CC(C)c1nnc(NC(=O)c2nc(S(=O)(=O)Cc3ccccc3)ncc2Cl)s1`: the survival was 46%.

Regarding `COc1cc(C2c3c(oc4ccccc4c3=O)C(=O)N2c2ccccn2)cc(OC)c1OC` (configuration not stated), the survival was 146%.

For the molecule `Cc1nc2cccnc2n1-c1cccc(C(=O)NCCc2ccc(S(N)(=O)=O)cc2)c1`, the survival is 85%.

On to `Cc1ccc(S(=O)(=O)c2nnn3c2nc(NC2CCCCCC2)c2sccc23)cc1C`, for which the survival is -4% (active).

For `COC(=O)c1ccc(NC(=O)CN(CCc2ccccc2)S(=O)(=O)c2ccc(OC)cc2)cc1`, the survival was 69%.

The values above are taken from PubChem BioAssay AID463173 (ICCB-Longwood Screening Facility, Harvard Medical School, 2010).
